# Inconclusive results are not listed. The source made the active and inactive calls. The calls were made as follows: active = hit-call score of the fitted dose curve at least 0.9, where 1 is the maximum; inconclusive = response in the unintended direction; inactive = score below 0.9.
# Tests used:
# [1] = biological target: human Thyroid hormone Receptor alpha (TRa), THRA (gene 7067) (UniProt P10827); assay: ATG_hTRa_XSP1: Attagene TRANS-FACTORIAL Multi-Species (XSP1) HepG2 Assay for human Thyroid hormone Receptor alpha (TRa) (AID 2283805)
# human Thyroid hormone Receptor alpha (TRa), THRA (gene 7067), sequence (P10827 whole entry, looked up): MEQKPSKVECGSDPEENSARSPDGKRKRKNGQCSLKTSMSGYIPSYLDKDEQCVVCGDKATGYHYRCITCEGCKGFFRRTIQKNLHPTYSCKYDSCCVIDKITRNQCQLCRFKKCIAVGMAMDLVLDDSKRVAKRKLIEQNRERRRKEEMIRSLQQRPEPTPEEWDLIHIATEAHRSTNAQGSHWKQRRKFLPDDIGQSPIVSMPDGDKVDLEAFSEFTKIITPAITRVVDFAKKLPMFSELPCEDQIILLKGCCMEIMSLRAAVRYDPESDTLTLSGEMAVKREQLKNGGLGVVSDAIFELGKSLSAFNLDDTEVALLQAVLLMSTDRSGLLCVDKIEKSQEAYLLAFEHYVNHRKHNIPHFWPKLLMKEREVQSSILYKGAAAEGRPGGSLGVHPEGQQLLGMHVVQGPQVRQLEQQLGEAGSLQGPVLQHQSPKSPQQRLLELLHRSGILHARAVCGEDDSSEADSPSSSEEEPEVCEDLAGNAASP
# Protocol: ATG_XSP1_multi-species_TRANS is a cell-based, multiplexed assay created by modifying the existing Attagene TRANS-FACTORIAL system to include a panel of nuclear receptors from some or all the following species: human (Homo sapiens), mouse (Mus musculus), frog (Xenopus laevis), zebrafish (Danio rerio), chicken (Gallus gallus), and turtle (Chrysemys picta). The ECOTOX-FACTORIAL format uses HepG2, a human liver cell line, with measurements taken at 24 hours after chemical dosing in a 24-well plate. Xsp1 included 3 nM 6-alpha-fluorotestosterone to partially stimulate the androgen receptor.ATG_hTRa_XSP1 is one of 29 assay components measured or calculated from the ATG_XSP1_multi-species_TRANS assay. It is designed to make measurements of mRNA induction, a form of inducible reporter, as detected with fluorescence intensity signals by Reverse transcription polymerase chain reaction (RT-PCR) and Capillary electrophoresis technology.The assay endpoint ATG_hTRa_XSP1 was analyzed in the positive analysis fitting direction relative to DMSO as the negative control and baseline of activity. […] Furthermore, this assay endpoint can be referred to as a primary readout, because this assay has produced multiple assay endpoints where this one serves a reporter gene function. […]
# [2] = biological target: zebrafish Thyroid Hormone Receptor alpha (TRa), thraa (gene 30670) (UniProt Q98867); assay: ATG_zfTRa_XSP1: Attagene TRANS-FACTORIAL Multi-Species (XSP1) HepG2 Assay for zebrafish Thyroid Hormone Receptor alpha (TRa) (AID 2283807)
# zebrafish Thyroid Hormone Receptor alpha (TRa), thraa (gene 30670), sequence (Q98867 whole entry, looked up, the tested form may be a part): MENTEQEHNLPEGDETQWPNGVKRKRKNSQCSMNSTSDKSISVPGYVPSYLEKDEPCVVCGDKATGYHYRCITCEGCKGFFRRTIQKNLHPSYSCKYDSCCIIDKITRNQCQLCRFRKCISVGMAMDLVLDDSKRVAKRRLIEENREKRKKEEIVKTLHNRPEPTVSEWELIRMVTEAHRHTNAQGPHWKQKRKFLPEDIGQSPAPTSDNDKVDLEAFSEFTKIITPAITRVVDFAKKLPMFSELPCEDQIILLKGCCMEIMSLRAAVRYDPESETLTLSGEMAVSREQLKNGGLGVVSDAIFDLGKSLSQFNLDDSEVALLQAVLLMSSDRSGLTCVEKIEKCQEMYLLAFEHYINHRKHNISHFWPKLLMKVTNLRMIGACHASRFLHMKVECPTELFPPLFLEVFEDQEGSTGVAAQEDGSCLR
# Procedure, shortened: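 Reporter transcripts driven by a chimeric zebrafish TRa–Gal4 protein were measured by RT-PCR with fluorescent labelling and capillary electrophoresis. These came from transiently transfected HepG2 cells after 24 h chemical exposure, with 3 nM 6-alpha-fluorotestosterone added; baseline was DMSO.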
# [3] = biological target: human Thyroid hormone Receptor beta (TRb), THRB (gene 7068) (UniProt P10828); assay: ATG_hTRb_XSP1: Attagene TRANS-FACTORIAL Multi-Species (XSP1) HepG2 Assay for human Thyroid hormone Receptor beta (TRb) (AID 2283808)
# human Thyroid hormone Receptor beta (TRb), THRB (gene 7068), sequence (P10828 whole entry, looked up, the tested form may be a part): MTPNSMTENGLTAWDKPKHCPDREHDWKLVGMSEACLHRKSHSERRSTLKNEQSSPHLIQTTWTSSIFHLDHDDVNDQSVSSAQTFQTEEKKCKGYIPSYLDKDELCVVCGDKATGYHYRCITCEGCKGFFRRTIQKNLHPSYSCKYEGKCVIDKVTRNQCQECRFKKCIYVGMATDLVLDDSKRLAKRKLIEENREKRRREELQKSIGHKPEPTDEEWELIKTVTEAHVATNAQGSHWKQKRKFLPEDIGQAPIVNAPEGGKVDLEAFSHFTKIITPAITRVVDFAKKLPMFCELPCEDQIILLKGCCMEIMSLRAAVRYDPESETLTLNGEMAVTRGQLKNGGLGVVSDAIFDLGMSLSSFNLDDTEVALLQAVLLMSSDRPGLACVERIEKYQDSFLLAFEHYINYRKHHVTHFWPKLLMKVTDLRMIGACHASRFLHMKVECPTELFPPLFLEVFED
# Procedure, shortened: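 Readout is reporter mRNA induction measured by RT-PCR, fluorescent labelling and capillary electrophoresis, fitted upward relative to DMSO. Transiently transfected human HepG2 cells expressing NR-Gal4 chimeras were dosed for 24 h, medium containing 3 nM 6-alpha-fluorotestosterone.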
# [4] = biological target: zebrafish Thyroid Hormone Receptor beta (TRb), thrb (gene 30607) (UniProt Q9PVE4); assay: ATG_zfTRb_XSP1: Attagene TRANS-FACTORIAL Multi-Species (XSP1) HepG2 Assay for zebrafish Thyroid Hormone Receptor beta (TRb) (AID 2283809)
# zebrafish Thyroid Hormone Receptor beta (TRb), thrb (gene 30607), sequence (Q9PVE4 whole entry, looked up, the tested form may be a part): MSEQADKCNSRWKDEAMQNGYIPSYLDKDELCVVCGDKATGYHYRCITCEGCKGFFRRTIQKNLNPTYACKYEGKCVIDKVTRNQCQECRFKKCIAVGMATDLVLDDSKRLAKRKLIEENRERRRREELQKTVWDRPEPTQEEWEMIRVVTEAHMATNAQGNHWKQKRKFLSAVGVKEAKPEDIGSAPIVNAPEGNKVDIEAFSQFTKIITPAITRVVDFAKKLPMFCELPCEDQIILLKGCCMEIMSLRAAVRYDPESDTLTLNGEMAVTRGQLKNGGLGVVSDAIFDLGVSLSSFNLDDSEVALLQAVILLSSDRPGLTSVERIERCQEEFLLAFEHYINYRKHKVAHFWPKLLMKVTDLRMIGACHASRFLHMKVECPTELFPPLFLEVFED
# Procedure, shortened: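 HepG2 cells transiently transfected with multiplexed GAL4-UAS reporter units expressing chimeric zebrafish TRb–Gal4. Dosed 24 h with 3 nM 6-alpha-fluorotestosterone present; reporter mRNA measured by RT-PCR, HpaI digestion and capillary electrophoresis; gain of signal versus DMSO.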
# [5] = ATG_M_06_XSP2: Attagene TRANS-FACTORIAL Multi-Species (XSP2) HepG2 Assay for M06 Transcription Factor (Internal Marker) (AID 2283811);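 also: internal background marker reporter mRNA measured by RT-PCR and capillary electrophoresis; hits are increases in signal above the DMSO baseline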
# Procedure, shortened: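 Internal-marker reporter transcript, quantified by RT-PCR, 6-FAM labelling, HpaI digestion and capillary electrophoresis, 24 hours after dosing transfected HepG2 cells with 3 nM 6-alpha-fluorotestosterone and 1.5 nM norgestrel present; DMSO baseline.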
# [6] = test system: turtle Estrogen Receptor (ERa), gene 101933533; assay: ATG_trERa_XSP2: Attagene TRANS-FACTORIAL Multi-Species (XSP2) HepG2 Assay for turtle Estrogen Receptor (ERa) (AID 2283812);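 also: actives raise reporter signal above DMSO so AC50 reflects agonist activity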
# Procedure, shortened: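 Readout is reporter mRNA quantified by RT-PCR with capillary electrophoresis after 24 h compound exposure, increase relative to DMSO. Uses transiently transfected human HepG2 liver cells carrying a chimeric turtle ERa-Gal4 receptor driving GAL4-UAS reporters.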
# [7] = biological target: GAL4 Transcription Factor (Internal Marker), GAL4 (gene 855828) (UniProt P04386); assay: ATG_GAL4_XSP2: Attagene TRANS-FACTORIAL Multi-Species (XSP2) HepG2 Assay for GAL4 Transcription Factor (Internal Marker) (AID 2283814);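 also: GAL4 reporter mRNA background control in MRTU transfected cells not a receptor target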
# GAL4 Transcription Factor (Internal Marker), GAL4 (gene 855828), sequence (P04386 whole entry, looked up, the tested form may be a part): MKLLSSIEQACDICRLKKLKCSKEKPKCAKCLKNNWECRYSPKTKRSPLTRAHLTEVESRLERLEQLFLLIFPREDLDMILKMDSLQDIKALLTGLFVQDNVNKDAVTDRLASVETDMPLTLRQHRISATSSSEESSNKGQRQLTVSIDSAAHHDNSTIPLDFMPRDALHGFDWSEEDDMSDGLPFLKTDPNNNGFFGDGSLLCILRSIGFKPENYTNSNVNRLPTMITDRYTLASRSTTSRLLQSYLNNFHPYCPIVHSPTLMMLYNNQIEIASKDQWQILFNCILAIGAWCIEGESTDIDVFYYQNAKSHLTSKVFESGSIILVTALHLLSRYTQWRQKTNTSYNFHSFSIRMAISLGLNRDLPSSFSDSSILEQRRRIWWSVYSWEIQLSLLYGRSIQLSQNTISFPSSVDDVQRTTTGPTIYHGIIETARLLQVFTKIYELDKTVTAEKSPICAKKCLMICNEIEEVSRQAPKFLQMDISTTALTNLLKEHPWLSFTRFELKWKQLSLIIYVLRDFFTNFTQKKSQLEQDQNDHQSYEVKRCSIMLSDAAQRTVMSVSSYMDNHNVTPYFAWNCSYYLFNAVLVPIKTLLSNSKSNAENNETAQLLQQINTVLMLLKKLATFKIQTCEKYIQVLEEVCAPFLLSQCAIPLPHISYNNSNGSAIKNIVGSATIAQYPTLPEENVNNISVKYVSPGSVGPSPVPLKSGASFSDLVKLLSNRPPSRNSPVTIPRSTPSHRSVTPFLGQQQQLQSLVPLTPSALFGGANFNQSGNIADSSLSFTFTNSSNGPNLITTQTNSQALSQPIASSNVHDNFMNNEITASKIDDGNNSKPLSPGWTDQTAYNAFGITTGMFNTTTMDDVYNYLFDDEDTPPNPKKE
# Procedure, shortened: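 Background-control readout: gain-of-signal fitted against DMSO. After 24 h exposure of transfected HepG2 (MRTU, GAL4-UAS reporters; 3 nM 6-alpha-fluorotestosterone, 1.5 nM norgestrel present), transcripts quantified by RT-PCR and capillary electrophoresis fluorescence.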
# [8] = biological target: zebrafish Estrogen Receptor (ER1), esr1 (gene 259252) (UniProt P57717); assay: ATG_zfER1_XSP2: Attagene TRANS-FACTORIAL Multi-Species (XSP2) HepG2 Assay for zebrafish Estrogen Receptor (ER1) (AID 2283816)
# zebrafish Estrogen Receptor (ER1), esr1 (gene 259252), sequence (P57717 whole entry, looked up, the tested form may be a part): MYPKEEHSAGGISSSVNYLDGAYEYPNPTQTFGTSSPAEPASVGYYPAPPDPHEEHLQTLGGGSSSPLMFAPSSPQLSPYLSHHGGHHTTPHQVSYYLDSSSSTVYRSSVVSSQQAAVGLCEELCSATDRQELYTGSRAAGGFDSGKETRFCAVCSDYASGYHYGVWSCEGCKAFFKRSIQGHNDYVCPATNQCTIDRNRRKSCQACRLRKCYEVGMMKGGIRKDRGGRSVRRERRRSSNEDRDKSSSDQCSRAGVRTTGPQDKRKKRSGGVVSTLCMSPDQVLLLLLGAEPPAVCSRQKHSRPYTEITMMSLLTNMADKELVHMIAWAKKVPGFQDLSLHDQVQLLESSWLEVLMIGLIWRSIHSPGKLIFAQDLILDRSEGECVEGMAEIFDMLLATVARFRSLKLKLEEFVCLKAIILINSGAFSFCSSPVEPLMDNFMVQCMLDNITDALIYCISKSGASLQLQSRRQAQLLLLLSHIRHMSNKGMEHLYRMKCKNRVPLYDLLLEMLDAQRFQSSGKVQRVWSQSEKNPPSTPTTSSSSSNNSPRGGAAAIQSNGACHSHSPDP
# Procedure, shortened: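 After 24 h compound exposure, RNA from transfected HepG2 cells was reverse-transcribed and reporter transcripts resolved by capillary electrophoresis. The TRANS format reads exogenous zebrafish ER1-Gal4 chimera activity on GAL4-UAS elements; gain of signal against DMSO.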
# [9] = biological target: chicken Estrogen Receptor (ERa), ESR1 (gene 396099) (UniProt P06212); assay: ATG_chERa_XSP2: Attagene TRANS-FACTORIAL Multi-Species (XSP2) HepG2 Assay for chicken Estrogen Receptor (ERa) (AID 2283817);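 also: actives raise reporter signal above DMSO so AC50 reflects ER activation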
# chicken Estrogen Receptor (ERa), ESR1 (gene 396099), sequence (P06212 whole entry, looked up, the tested form may be a part): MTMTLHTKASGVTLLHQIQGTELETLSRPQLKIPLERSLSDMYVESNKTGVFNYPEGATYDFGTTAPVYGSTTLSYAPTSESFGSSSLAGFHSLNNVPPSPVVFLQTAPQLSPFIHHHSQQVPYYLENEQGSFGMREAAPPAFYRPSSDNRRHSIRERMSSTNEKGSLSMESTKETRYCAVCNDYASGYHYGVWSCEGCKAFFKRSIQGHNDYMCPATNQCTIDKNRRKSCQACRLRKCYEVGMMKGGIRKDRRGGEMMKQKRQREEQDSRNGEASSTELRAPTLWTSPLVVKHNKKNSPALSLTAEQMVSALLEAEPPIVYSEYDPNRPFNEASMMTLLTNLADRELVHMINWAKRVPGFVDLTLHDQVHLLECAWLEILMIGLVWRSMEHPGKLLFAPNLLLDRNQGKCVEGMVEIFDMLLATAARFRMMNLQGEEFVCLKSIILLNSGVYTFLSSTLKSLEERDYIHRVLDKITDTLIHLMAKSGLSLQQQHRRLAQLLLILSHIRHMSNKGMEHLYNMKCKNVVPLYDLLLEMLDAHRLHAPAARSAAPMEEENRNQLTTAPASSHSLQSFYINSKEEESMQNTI
# Procedure, shortened: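 Reporter mRNA induction read by RT-PCR, fluorescent labelling and capillary electrophoresis after 24 h exposure; positive-direction fit against DMSO baseline. HepG2 cells transfected with multiplexed GAL4-UAS units including chicken ERa chimera; medium contained 3 nM 6-alpha-fluorotestosterone plus 1.5 nM norgestrel.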
# [10] = ATG_XTT_Cytotoxicity_XSP1: Cytotoxicity Assessment in the Attagene TRANS-FACTORIAL Multi-Species (XSP1) HepG2 Assay (AID 2283810)
# Procedure, shortened: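 XTT viability readout taken at 24 hours post-dosing in HepG2 liver cells co-treated with 3 nM 6-alpha-fluorotestosterone. Signal loss relative to DMSO controls reflects cytotoxicity.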
Structure (SMILES),outcome [1],outcome [2],outcome [3],outcome [4],outcome [5],AC50 [6],outcome [7],AC50 [8],AC50 [9],outcome [10]
O=C(c1ccccc1)c1ccc(O)cc1O,inactive,inactive,inactive,inactive,inactive,2.81 µM (active),inactive,10 µM (active),2.77 µM (active),–
C[C@]12CC[C@H]3C(=CCc4cc(O)ccc43)[C@@H]1CCC2=O,inactive,inactive,inactive,inactive,inactive,0.0129 µM (active),–,0.086 µM (active),0.0146 µM (active),inactive
